Compound activity (PubChem BioAssay)
Pf growth 48h: Primary qHTS for delayed death inhibitors of the malarial parasite plastid, 48 hour incubation; P. falciparum luciferase growth in erythrocytes, 48 h; Potency, µM (doses to about 28.7 µM), inactives show at the top dose activity change, negative = inhibition, actives largely listed as inhibitors; 5.9% of 310,000 active; AID 504832, 2011
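Cell-based growth assay: transgenic P. falciparum expressing firefly luciferase, cultured in red cells within RPMI 1640 containing 0.5% w/v Albumax, 24 mM bicarbonate and gentamycin. A drop in luciferase activity indicates inhibition.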
AMA1 RON2 block: qHTS for Inhibitors of AMA1-RON; Towards Development of Antimalarial Drug Lead: Primary Screen; AlphaScreen AMA1-biotinylated RON2 peptide binding; Potency, µM (titrated, usually from 58.2 µM), inactives show top-dose activity change, negative = inhibition, usual class: inhibitors; 0.2% of 360,000 active; AID 720542, 2013;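 also: 0% = vehicle wells and -100% = peptide control; nearly all actives have a fitted effect of over 45% in size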
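AMA1 (3D7) with his tag at 25 nM final met compounds first, then biotinylated RON2 peptide at 25 nM; detection used donor plus acceptor beads, 10 µg/mL apiece, read by AlphaScreen after 30 min at room temperature.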
HCV inhibitor: qHTS Assay for Inhibitors of Hepatitis C Virus (HCV). 3.4% of 340,000 active. Potency, µM (series often up to 41.8 µM), inactives show at the top dose activity change, negative = inhibition, hits mostly inhibitors. Huh7.5.1 HCVcc-Cre infection, luciferase reporter, 44 h
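Antiviral activity was scored by luciferase reporter output from cells infected with HCVcc-Cre (~0.5 moi) in presence of compound, 44 h infection period, cells seeded 1,000/well 4 h prior.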
Pf growth 96h: Primary qHTS for delayed death inhibitors of the malarial parasite plastid, 96 hour incubation | P. falciparum luciferase reporter growth, 96 h | Potency, µM (titrated, usually from 28.7 µM), for the others: at the highest dose activity change, negative = inhibition, hits mostly inhibitors | 6.9% of 320,000 active
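Erythrocytes infected with luciferase-expressing P. falciparum were dispensed at 2% hematocrit and 0.05% parasitemia (final), then incubated with compounds 96 hours at 37 C in 5% CO2. Luminescence after detection reagent addition reported growth.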
* hit, by the source's call; ? = inconclusive; . = no result given; ! = a repeat was not active; [ ] = remark or other dose. Rows were chosen to be rich in hits. Some 11% of all compounds tested hit in one or more screens of this group. Calls follow the shape of the dose curve; as a rule, active = well fitted curve in the direction sought with a large enough effect; inconclusive = small, poorly fitted or top-dose-only effect, or another doubt; inactive = no such curve, though single readings can be large; an effect the other way counts as inactive or inconclusive. Unless noted, % is scaled to controls: 0 for no effect and ±100 for the full control effect; potency is read from the fitted curve at half-maximal effect.

SMILES	Pf growth 48h	AMA1 RON2 block	HCV inhibitor	Pf growth 96h
CCN(CC(=O)NCc1ccc(Cl)cc1)C(=O)CCOc1ccc(C)cc1	-22.6%	-3.6%	?	-3.8%
COc1ccccc1C1CCN(Cc2ccccc2Cl)CC1	.	-19.3%	-4.7%	-20.4%
CCN(c1ccccc1)S(=O)(=O)c1ccc(Cl)c(NC(=O)CSc2n[nH]c(N)n2)c1	-9.6%	-5.1%	?	-11.5%
CC[C@H](C)[C@H]1CNC(=S)N1CC1CCN(CC)CC1	.	-0.9%	.	.
COc1ccc(Br)cc1/C=C\C(=O)NCc1cccnc1	-24.4%	-10.6%	?	6.0%
O=C(CCCC(=O)N(c1ccc2c(c1)OCCO2)C(C(=O)NC1CCCCC1)c1ccc(F)cc1)Nc1ccccn1 (centres undefined)	?	-4.1%	-4.9%	10.4µM*
CN(C)c1cc2c3ccccc3n(C)c2cc1N	.	3.55µM*	?	.
CCN1CCN(Cc2ccc(C(=O)Nc3ccc(C)c(NCc4cnc(NC(=O)OC)cn4)c3)cc2C(F)(F)F)CC1	?	-18.8%	?	0.37µM*
CC(Oc1ccc(Br)cc1)C(=O)Nc1ccc(S(=O)(=O)NC2=NCCCCC2)cc1 (centres undefined)	.	13.2%[11.6 µM]	-21.9%	.
CCOC(=O)c1ccc(Oc2coc3cc(O)ccc3c2=O)cc1	11.7%	5.7%	-20.7%	2.94µM*
O=C(O)Cc1csc(Nc2cccc(Cl)c2)n1	37.5%	-5.9%	6.2%	13.1µM*
CCN(CC)C(=O)c1ccc2nc(-c3ccccc3)c(-c3ccccc3)nc2c1	-16.5%	-6.5%	3.2%	34.9%
CCCCCCN1CCN(C2CN(Cc3ccc(F)cc3)S(=O)(=O)C2)CC1 (centres undefined)	.	2.6%	.	.
COc1cc2c(cc1OC)CN(c1ccc(-c3ccccc3OC)nn1)CC2	5.22µM*	-20.2%	?	5.9%[5.75 µM]
O=C(COc1ccc(Br)cc1)Nc1ccccc1N1CCCC1	-29.2%[5.75 µM]	-16.4%	-28.4%	?
O=C1CCC2(CCCC2)c2ccccc21	.	12.3%	.	.
COc1ccc(OC)c(NC(=O)c2cccc(S(=O)(=O)N(Cc3ccccc3)c3ccccc3OC)c2)c1	14.7µM*	-5.0%	-12.7%	7.38µM*
COc1cc(/C=C/C(=O)c2c(O)ccc3c(C)cc(=O)oc23)ccc1O	?	-16.0%	-22.4%	?
O=C(c1cc(-c2ccc(F)cc2)on1)N1CCCCCC1	174.2%	8.1%	1.7%	14.7µM*
Clc1ccc(/C=N/N2CCN(Cc3ccccc3Cl)CC2)cc1	-4.2%	12.6µM*	-8.3%	0.8%
Cc1c(/C=N/NC(=O)CNc2ccccc2)c2ccccn2c1C(=O)c1ccncc1	?	-0.9%	-20.4%	?
Cc1ccc(CSc2nc3ccccc3c(=O)n2Cc2ccco2)cc1	13.1µM*	-19.3%	-12.7%	9.28µM*
CN(CCCC(=O)Nc1ccncc1)S(=O)(=O)c1ccc(Cl)cc1	?	-10.2%	10µM*	245.1%
O=S(=O)(c1ccc(F)cc1)N1CC2CCCN2c2ccc(C(F)(F)F)cc21 (centres undefined)	?	-3.8%	?	?
COc1ccc(-c2nc(C)ncc2N=Nc2ccccc2)cc1	9.28µM*	?	31.6µM*	3.7µM*
SMILES	Pf growth 48h	AMA1 RON2 block	HCV inhibitor	Pf growth 96h
CCOC(=O)C(N)CSC1CC(=O)N(c2ccc(C(=O)OC)cc2)C1=O (centres undefined)	54.1%	-16.9%	-11.1%	5.22µM*
Cc1ccc(CNC(=O)CCSCc2ccccc2C)cc1	?	-8.4%	7.7%	-0.1%
CCOC(=O)C1CCCN(S(=O)(=O)c2ccc(S(=O)(=O)N3CCCC3)cc2)C1 (centres undefined)	?	30.9%	1.41µM*	-16.1%
NS(=O)(=O)c1ccc(NC(=S)NC(=O)C2CCCC2)cc1	-12.8%	7.9%	12.6%	1.85µM*
COc1ccc(S(=O)(=O)N/N=C\c2ccc3c(c2)OCO3)c(OC)c1	?	-8.7%	3.55µM*	?
CC1CCCCN1S(=O)(=O)Cc1ccccc1Cl (centres undefined)	-11.0%	5.5%	5.6%	273.6%
